Results on 26 molecules are retold here after PubChem BioAssay (NCATS).

Experiment [1] addresses ATP-dependent DNA helicase Q1 (Homo sapiens) (UniProt P46063). The experiment can be described thus: qHTS Validation Assay for Inhibitors of RecQ-Like Dna Helicase 1 (RECQ1) (AID 2353). In a few lines:
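50 nM RECQ1T1 preincubated 15 min with compound in Tris pH 8.0 buffer with MgCl2, DTT, Tween-20 and 2.5 ug/ml poly(dI-dC); started with 200 nM TAMRA/BHQ-2 forked duplex and 2 mM ATP. Unwinding read as fluorescence (525/598 nm), two reads 2 h apart.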
In general terms: In qHTS, concentration-response curves come from the screen itself.

Experiment [2] can be described thus: High Content Imaging Cell-Based qHTS for Inhibitors of the mTORC1 Signaling Pathway in MEF (Tsc2-/-, p53-/-) Cells (AID 2666).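 Also: percent of cells scored positive for phospho-rpS6 Ser235/236 immunostaining by imaging.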 Put shortly:
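Read-out: % positive cells per well, with thresholds from highest- and lowest-signal wells, based on phospho-rpS6 (Ser235/236) intensity normalized to Hoechst nuclear stain. Cells: Tsc2-/-, p53-/- MEFs carrying empty vector; compound 24 hrs, 37 degree Celsius.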

Experiment [3] can be described thus: Validation screen for small molecules that induce DNA re-replication in MCF 10A normal breast cells (AID 463097). Also: nearly all actives have a fitted effect of over 60% in size. Also: potency is read from the fitted curve at half-maximal effect. Put shortly: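 Read-out is Hoechst total nuclear intensity by fluorescence scanning imager, flagging increased high-DNA-content nuclei. Compounds were incubated with MCF 10A cells for 48 hr (37 C, 5% CO2) before 40 min staining.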
Experiment [4] concerns the target Ubiquitin carboxyl-terminal hydrolase 2 (Homo sapiens) (UniProt O75604). The experiment can be described thus: qHTS Validation Assay for Inhibitors of Ubiquitin-specific Protease USP2a Using CHOP2 as the Reporter (AID 463106). Also: potency is read from the fitted curve at half-maximal effect. In a few lines:
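USP2 core (10nM final) was preincubated with compound for 30min at RT in 20mM Tris-HCl pH 8.0, 2mM CaCl2, 2mM beta-mercaptoethanol, 0.05% CHAPS. Ub-CHOP2 and reporter substrate (25nM each) were added, and fluorescence (Ex 485/Em 531nm) was read after 60min.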

Experiment [5] concerns the target Tumor susceptibility gene 101 protein (Homo sapiens) (UniProt Q99816). The experiment can be described thus: qHTS Validation Assay for Iinhibitors of HIV-1 Budding by Blocking the Interaction of PTAP/TSG101 (AID 485342; calls by dose curve). In a few lines:
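Fluorescence polarization of 50 nM FITC-PTAP peptide bound to 10 uM Tsg101 binding domain was read after 20 min room-temperature incubation with compounds, in 10 mM HEPES pH 7.5, 0.15 M NaCl, 0.01% Tween 20.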

Experiment [6] is described as follows: High Content Imaging Cell-Based qHTS for Inhibitors of the mTORC1 Signaling Pathway in MEF Cells (AID 2667). Also: potency is read from the fitted curve at half-maximal effect. Put shortly:
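MEF (Tsc2-/-, p53-/-, WT Tsc2 re-expressed); cpd 24 h, 37 °C; PFA fix; Alexa-488 anti-p-rpS6 Ser235/236, PI, Hoechst; IN Cell imaging; Hoechst/Alexa-488 intensity ratio; % active cells, thresholds set from rapamycin and DMSO wells.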

Experiment [7] in a line: Cytometry Cell-Based qHTS for Inhibitors of the mTORC1 Signaling Pathway in MEF cells (AID 2668).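 Also: Tsc2-/- p53-/- mouse embryonic fibroblasts stably re-expressing wild-type Tsc2; percent cells positive for phospho-rpS6 Ser235/236 relative to propidium iodide stain; series mostly up to about 38 µM.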 Put shortly: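 Phospho-rpS6 (Ser235/236) immunofluorescence over PI signal, scored as % positive cells using thresholds from 7.5 nM rapamycin and DMSO wells, after 24 h compound exposure of WT-Tsc2-rescued Tsc2-/-, p53-/- MEFs. PI cell count recorded for viability.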
In experiment [8] the target is DNA polymerase III PolC-type (Bacillus subtilis (strain 168)) (UniProt P13267). As to the kind of experiment: qHTS Validation Assay for the Inhibitors of DNA Replication in Gram-Positive Bacteria (AID 485295). Also: potency is read from the fitted curve at half-maximal effect. In a few lines:
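Double-stranded DNA product detected by PicoGreen fluorescence after EDTA quench. Compound incubated with B. subtilis holoenzyme (PolC, beta subunit, SSB, primase) before substrate addition; primed replication of M13Gori with dNTPs and NTPs at room temperature; DMSO defines 0% inhibition.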

The nature of experiment [9]: Cytometric Cell-Based qHTS for Inhibitors of the mTORC1 Signaling Pathway in MEF (Tsc2-/-, p53-/-) Cells (AID 2660).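 Also: percent of cells above a phospho-rpS6 to PI ratio cutoff in each well; series mostly up to about 38 µM.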 Put shortly:
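Tsc2-/-, p53-/- MEFs (empty vector) exposed to compound 24 h at 37 C, fixed, stained with Alexa-488 anti-phospho-rpS6 Ser235/236 and propidium iodide. Acumen laser scanning; phospho-S6/PI ratio thresholded against 7.5 nM rapamycin, reported as % positive cells.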

The target of experiment [10] is RecQ-like DNA helicase BLM (Homo sapiens) (UniProt P54132). The experiment can be described thus: qHTS Validation Assay for Inhibitors of Bloom's syndrome helicase (BLM) (AID 2364). In a few lines: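 BLM 50 nM in 25 mM Tris-HCl pH 8.0, 5 mM NaCl, 2 mM MgCl2, 1 mM DTT, 0.01% Tween-20, 2.5 ug/ml poly(dI-dC); 15 min cpd preinc, RT. Start: 200 nM forked DNA + 2 mM ATP (final). TAMRA read, 2 reads 2 h apart.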
Chain of RecQ-like DNA helicase BLM (Homo sapiens) (P54132 whole entry, looked up): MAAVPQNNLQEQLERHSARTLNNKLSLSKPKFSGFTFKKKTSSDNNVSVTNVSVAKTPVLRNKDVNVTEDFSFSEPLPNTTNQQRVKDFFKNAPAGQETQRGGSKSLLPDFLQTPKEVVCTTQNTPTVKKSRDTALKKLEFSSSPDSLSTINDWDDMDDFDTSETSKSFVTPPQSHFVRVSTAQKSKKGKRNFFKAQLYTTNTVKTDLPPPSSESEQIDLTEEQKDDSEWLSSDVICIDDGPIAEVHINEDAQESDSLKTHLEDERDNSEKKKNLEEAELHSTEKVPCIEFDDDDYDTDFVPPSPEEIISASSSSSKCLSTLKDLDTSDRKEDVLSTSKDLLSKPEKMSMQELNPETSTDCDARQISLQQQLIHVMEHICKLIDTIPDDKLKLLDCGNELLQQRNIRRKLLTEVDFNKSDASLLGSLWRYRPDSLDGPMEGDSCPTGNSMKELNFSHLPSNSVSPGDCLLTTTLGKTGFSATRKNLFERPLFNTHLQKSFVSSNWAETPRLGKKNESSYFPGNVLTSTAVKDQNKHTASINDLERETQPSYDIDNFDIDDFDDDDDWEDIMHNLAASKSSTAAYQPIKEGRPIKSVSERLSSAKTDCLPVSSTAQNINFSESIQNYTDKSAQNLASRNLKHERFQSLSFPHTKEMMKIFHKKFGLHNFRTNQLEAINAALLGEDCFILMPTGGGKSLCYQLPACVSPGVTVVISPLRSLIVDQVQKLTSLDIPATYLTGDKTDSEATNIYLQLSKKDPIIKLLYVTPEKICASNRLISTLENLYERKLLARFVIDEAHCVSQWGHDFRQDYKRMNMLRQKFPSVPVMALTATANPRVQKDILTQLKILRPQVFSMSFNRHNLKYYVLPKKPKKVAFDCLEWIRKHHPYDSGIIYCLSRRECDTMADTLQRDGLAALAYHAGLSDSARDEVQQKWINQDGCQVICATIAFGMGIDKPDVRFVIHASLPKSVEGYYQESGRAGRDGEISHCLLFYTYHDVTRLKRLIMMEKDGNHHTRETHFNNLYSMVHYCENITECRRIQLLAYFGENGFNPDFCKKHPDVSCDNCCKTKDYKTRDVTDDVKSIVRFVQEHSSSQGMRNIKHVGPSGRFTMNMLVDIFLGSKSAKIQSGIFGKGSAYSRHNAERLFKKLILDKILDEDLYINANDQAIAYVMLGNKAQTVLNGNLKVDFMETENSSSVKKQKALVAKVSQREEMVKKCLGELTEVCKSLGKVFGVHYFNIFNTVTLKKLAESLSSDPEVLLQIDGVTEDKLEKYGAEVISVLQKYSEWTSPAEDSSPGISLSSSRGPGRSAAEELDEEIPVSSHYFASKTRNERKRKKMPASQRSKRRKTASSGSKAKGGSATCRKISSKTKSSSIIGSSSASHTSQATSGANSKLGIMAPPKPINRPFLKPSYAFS

Results filed as inconclusive are left out. Active and inactive are the calls of the source. Unless noted, calls follow the shape of the dose curve; as a rule, active = well fitted curve in the direction sought with a large enough effect; inconclusive = small, poorly fitted or top-dose-only effect, or another doubt; inactive = no such curve, though single readings can be large; an effect the other way counts as inactive or inconclusive.

Chain of Tumor susceptibility gene 101 protein (Homo sapiens) (Q99816 whole entry, looked up, the tested form may be a part): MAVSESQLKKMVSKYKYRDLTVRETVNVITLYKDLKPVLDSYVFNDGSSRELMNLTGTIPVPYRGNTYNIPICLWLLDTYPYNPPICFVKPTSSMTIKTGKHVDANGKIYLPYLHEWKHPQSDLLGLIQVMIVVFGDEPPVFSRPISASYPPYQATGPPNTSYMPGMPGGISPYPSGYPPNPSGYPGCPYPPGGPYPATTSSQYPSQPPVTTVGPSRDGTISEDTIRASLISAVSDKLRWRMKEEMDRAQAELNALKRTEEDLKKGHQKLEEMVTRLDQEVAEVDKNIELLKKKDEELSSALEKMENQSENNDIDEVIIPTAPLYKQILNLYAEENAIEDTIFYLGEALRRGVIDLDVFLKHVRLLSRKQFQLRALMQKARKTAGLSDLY
Chain of Ubiquitin carboxyl-terminal hydrolase 2 (Homo sapiens) (O75604 whole entry, looked up): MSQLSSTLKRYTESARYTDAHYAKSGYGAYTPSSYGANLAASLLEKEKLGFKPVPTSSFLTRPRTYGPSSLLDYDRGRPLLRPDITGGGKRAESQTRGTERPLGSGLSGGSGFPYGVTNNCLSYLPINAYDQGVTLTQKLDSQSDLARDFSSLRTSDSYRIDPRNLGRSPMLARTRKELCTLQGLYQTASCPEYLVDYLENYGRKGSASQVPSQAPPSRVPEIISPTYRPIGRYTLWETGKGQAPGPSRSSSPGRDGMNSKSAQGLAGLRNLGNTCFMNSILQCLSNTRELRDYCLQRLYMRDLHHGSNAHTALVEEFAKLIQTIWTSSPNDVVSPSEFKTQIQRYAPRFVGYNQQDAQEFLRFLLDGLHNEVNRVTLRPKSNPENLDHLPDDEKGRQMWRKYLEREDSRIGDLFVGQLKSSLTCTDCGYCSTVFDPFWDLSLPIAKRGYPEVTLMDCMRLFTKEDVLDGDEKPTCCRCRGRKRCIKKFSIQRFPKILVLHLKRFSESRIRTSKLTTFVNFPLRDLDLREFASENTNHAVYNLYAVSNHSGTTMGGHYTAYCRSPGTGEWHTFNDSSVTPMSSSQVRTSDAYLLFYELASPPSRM
Chain of DNA polymerase III PolC-type (Bacillus subtilis (strain 168)) (P13267 whole entry, looked up): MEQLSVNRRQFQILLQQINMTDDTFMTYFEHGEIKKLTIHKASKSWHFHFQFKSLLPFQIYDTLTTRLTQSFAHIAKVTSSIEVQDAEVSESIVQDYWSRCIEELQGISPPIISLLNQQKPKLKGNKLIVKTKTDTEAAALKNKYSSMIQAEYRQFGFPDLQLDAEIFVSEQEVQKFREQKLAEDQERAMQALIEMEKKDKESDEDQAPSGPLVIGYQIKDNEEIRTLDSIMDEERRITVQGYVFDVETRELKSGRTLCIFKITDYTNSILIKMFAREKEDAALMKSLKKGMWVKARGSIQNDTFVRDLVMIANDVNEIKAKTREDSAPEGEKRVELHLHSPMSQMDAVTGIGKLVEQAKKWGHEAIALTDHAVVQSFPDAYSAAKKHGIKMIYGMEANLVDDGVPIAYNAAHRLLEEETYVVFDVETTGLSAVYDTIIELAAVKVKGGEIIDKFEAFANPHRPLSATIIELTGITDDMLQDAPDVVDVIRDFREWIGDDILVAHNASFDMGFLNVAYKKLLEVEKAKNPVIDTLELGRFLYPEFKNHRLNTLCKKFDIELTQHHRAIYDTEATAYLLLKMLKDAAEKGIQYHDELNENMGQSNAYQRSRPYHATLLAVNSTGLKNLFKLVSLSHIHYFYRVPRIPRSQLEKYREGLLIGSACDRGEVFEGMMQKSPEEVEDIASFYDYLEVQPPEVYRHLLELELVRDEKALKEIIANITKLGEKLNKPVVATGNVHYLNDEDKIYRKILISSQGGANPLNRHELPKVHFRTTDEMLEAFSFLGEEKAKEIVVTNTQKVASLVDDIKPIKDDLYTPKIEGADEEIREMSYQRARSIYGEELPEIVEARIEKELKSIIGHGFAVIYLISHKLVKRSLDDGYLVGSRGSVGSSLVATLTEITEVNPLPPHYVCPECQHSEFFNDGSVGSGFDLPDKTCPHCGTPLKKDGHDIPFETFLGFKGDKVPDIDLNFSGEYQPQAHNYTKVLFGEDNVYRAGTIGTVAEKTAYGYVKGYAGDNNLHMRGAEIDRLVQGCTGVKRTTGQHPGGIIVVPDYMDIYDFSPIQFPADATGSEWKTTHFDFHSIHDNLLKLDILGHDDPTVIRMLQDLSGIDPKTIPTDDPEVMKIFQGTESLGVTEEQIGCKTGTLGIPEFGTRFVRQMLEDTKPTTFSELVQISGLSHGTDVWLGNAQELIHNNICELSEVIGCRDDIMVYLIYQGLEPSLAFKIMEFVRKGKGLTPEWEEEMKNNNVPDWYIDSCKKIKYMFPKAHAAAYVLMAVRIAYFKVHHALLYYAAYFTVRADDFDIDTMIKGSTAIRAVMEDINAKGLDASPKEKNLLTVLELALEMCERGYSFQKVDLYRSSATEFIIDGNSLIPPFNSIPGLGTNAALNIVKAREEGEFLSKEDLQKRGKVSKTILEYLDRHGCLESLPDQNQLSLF
Chain of ATP-dependent DNA helicase Q1 (Homo sapiens) (P46063 whole entry, looked up): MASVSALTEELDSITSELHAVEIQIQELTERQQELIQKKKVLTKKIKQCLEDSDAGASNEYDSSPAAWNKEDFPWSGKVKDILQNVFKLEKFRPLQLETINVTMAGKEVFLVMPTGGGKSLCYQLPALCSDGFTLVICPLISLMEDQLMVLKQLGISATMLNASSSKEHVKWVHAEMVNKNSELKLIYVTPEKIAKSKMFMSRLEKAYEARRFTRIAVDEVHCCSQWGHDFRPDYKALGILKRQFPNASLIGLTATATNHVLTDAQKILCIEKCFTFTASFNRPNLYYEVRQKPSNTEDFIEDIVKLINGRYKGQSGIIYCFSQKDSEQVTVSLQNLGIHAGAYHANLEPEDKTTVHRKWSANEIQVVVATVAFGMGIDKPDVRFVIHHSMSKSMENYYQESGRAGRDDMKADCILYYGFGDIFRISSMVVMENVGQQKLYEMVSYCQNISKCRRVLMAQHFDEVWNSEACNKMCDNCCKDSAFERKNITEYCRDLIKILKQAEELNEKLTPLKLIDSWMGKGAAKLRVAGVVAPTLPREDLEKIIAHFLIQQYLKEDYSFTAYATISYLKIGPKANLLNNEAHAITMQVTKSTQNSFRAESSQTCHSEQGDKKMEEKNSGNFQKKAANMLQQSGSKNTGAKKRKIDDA

On to `O=C(c1ccc(OCCN2CCCCC2)cc1)c1c(-c2ccc(O)cc2)sc2cc(O)ccc12`, for which the Potency entry in [1], in experiment [2] and in experiment [4] was “inactive” in each case. Besides, the Potency in experiment [3] is 11.2 µM (active). Moreover, the molecule was called inactive in [5].

For the molecule `O=C1Cc2cc(CCN3CCN(c4nsc5ccccc45)CC3)c(Cl)cc2N1`, the Potency entry in experiment [2], in [6], in [7], in experiment [4] and in experiment [8] was “inactive” each time. Moreover, the outcome in experiment [5] was inactive.

As for `Nc1nc2c(ncn2COC(CO)CO)c(=O)[nH]1`, the Potency entry in experiment [1], in [2], in [6], in [7], in experiment [3] and in experiment [4] was “inactive” throughout. The molecule was called inactive in [9] and in experiment [5].

Turning to `COc1ccccc1OCCNCC(O)COc1cccc2[nH]c3ccccc3c12` (centres undefined), the result in experiment [9] and in experiment [5] was inactive. Further, the Potency entry in experiment [2], in [4] and in experiment [8] was “inactive” in each case.

As to `CN(C)C(=O)C(CCN1CCC(O)(c2ccc(Cl)cc2)CC1)(c1ccccc1)c1ccccc1`, the Potency entry in experiment [1], in experiment [4] and in [8] was “inactive” in each case. Moreover, in experiment [5], the molecule was called inactive.

Consider `Clc1ccc(C(c2ccccc2Cl)C(Cl)Cl)cc1` (centres undefined), for which the Potency entry in [1], in experiment [2], in [6], in experiment [7], in experiment [3] and in experiment [4] was “inactive” in each case. The molecule was classed as inactive in experiment [9] and in experiment [5].

In the case of `Cc1cn([C@H]2C=C[C@@H](CO)O2)c(=O)[nH]c1=O`, the Potency entry in experiment [1], in experiment [2], in experiment [6], in [7], in [3] and in experiment [4] was “inactive” throughout. The molecule was called inactive in [9] and in experiment [5].

Consider `Clc1ccccc1C(c1ccccc1)(c1ccccc1)n1ccnc1`, for which the Potency result in [1], in experiment [2], in experiment [6], in experiment [7], in [4] and in experiment [8] was “inactive” throughout. Besides, the molecule was called inactive in experiment [9] and in experiment [5].

Turning to `Clc1ccc2nsnc2c1NC1=NCCN1`, the molecule was classed as inactive in experiment [9] and in experiment [5]. The Potency entry in experiment [2], in experiment [6], in experiment [7] and in experiment [4] was “inactive” in each case.

As for `COC(=O)Nc1nc2ccc(C(=O)c3cccs3)cc2[nH]1`, the Potency entry in experiment [1], in experiment [2], in experiment [6] and in experiment [4] was “inactive” throughout. For the same molecule, the Potency in experiment [3] was 0.158 µM (active). Moreover, the call in experiment [5] was inactive.

As to `CCCCc1oc2ccccc2c1C(=O)c1cc(I)c(OCCN(CC)CC)c(I)c1`, the Potency entry in experiment [1], in experiment [2], in [4] and in experiment [8] was “inactive” in each case. The call in [9] and in experiment [5] was inactive. The Potency in [6] was 13.1 µM (active).

Consider `Nc1ccn([C@H]2CC[C@@H](CO)O2)c(=O)n1`, for which the Potency entry in experiment [1], in [2], in experiment [6], in [7], in experiment [3] and in [4] was “inactive” throughout. In addition, the result in experiment [9] and in experiment [5] was inactive.

For `NCCS(=O)(=O)O`, the Potency entry in experiment [1], in experiment [2], in experiment [6], in experiment [7], in [3] and in experiment [4] was “inactive” in each case. Besides, the molecule was classed as inactive in [9] and in experiment [5].

For the molecule `CC(C)Cc1ccc(C(C)C(=O)O)cc1` (centres undefined), the Potency entry in [1], in [2], in experiment [6], in experiment [7], in experiment [3] and in experiment [8] was “inactive” each time. Besides, the molecule was classed as inactive in experiment [9] and in [5].

Turning to `O=c1c(O)c(-c2ccc(O)c(O)c2)oc2cc(O)cc(O)c12`, the molecule was called inactive in experiment [9] and in experiment [5]. In addition, the Potency entry in [2], in [6], in experiment [7] and in experiment [3] was “inactive” each time.

As for `COc1cc2nc(N(C)CCCNC(=O)C3CCCO3)nc(N)c2cc1OC` (centres undefined), the molecule was called inactive in experiment [9] and in experiment [5]. In addition, the Potency entry in [2], in experiment [6], in [7], in experiment [4] and in experiment [8] was “inactive” in each case.

Consider `C[C@H]1c2cccc(O)c2C(O)=C2C(=O)[C@]3(O)C(O)=C(C(N)=O)C(=O)[C@@H](N(C)C)[C@@H]3[C@@H](O)[C@@H]21`, for which the call in experiment [9] and in experiment [5] was inactive. Also, the Potency result in experiment [2], in [6], in experiment [7], in experiment [4] and in [8] was “inactive” throughout.

On to `Cc1cn([C@H]2C[C@H](N=[N+]=[N-])[C@@H](CO)O2)c(=O)[nH]c1=O`, for which the result in experiment [9] and in [5] was inactive. Also, the Potency result in [2], in experiment [6], in experiment [7] and in experiment [4] was “inactive” throughout.

Regarding `Cc1ccc(C(=O)Nc2ccc(S(=O)(=O)O)c3cc(S(=O)(=O)O)cc(S(=O)(=O)O)c23)cc1NC(=O)c1cccc(NC(=O)Nc2cccc(C(=O)Nc3cc(C(=O)Nc4ccc(S(=O)(=O)O)c5cc(S(=O)(=O)O)cc(S(=O)(=O)O)c45)ccc3C)c2)c1`, the Potency entry in experiment [10], in experiment [2], in experiment [6], in experiment [7] and in experiment [3] was “inactive” each time. In experiment [9], the outcome was inactive. Further, the Potency is 3.29 µM (active) in [4] and 7.52 µM (active) in experiment [8].

For `CC(C)(Oc1ccc(C2CC2(Cl)Cl)cc1)C(=O)O` (centres undefined), the Potency entry in experiment [1], in [2], in experiment [6], in experiment [7], in [3] and in [4] was “inactive” each time. Further, the outcome in experiment [9] and in experiment [5] was inactive.

`CC12CC3CC(C)(C1)CC(N)(C3)C2`: the Potency entry in experiment [1], in [2], in experiment [6], in [3], in experiment [4] and in [8] was “inactive” each time. Moreover, the molecule was classed as inactive in [9] and in experiment [5].

As for `OCCN(CCO)c1nc(N2CCCCC2)c2nc(N(CCO)CCO)nc(N3CCCCC3)c2n1`, the Potency entry in [1], in [2], in [6], in experiment [7] and in experiment [8] was “inactive” throughout. Also, the outcome in [9] was inactive. Further, the Potency in [3] is 12.6 µM (active).

For the molecule `Cc1ccccc1N1C(=O)c2cc(S(N)(=O)=O)c(Cl)cc2NC1C` (centres undefined), the Potency entry in [1], in [2], in experiment [6], in experiment [7], in [3] and in experiment [4] was “inactive” each time. Further, the result in experiment [9] and in experiment [5] was inactive.

Regarding `CCN1CCCC1CNC(=O)c1cc(S(=O)(=O)CC)c(N)cc1OC` (centres undefined), the outcome in experiment [9] and in experiment [5] was inactive. The Potency entry in experiment [2], in experiment [6], in experiment [7], in experiment [4] and in experiment [8] was “inactive” in each case.

In the case of `NCCCCCC(=O)O`, the Potency entry in experiment [10], in [2], in experiment [6], in [7], in [3] and in [4] was “inactive” each time. Besides, in [8], the Potency result was “inactive”. Besides, the outcome in experiment [9] and in experiment [5] was inactive.

In the case of `NC(=O)NO`, the Potency result in experiment [1], in experiment [2], in experiment [6], in experiment [7], in experiment [3] and in experiment [4] was “inactive” throughout. Moreover, the molecule was called inactive in experiment [9] and in experiment [5].
